Compound activity deposited in PubChem BioAssay by National Center for Advancing Translational Sciences (NCATS).
FBPA Giardia inh = blocks Giardia fructose-bisphosphate aldolase activity | A8B2U2 | purified Giardia FBPA | Potency, µM (series often up to 59.6 µM), for inactives: top-dose activity, negative = inhibition, hits mostly inhibitors | 290,000 compounds, 0.71% hits | AID 2451; note: potency is the fitted concentration of half-maximal effect; nearly all actives have a fitted effect of over 55% in size
Target sequence (A8B2U2 whole entry, looked up): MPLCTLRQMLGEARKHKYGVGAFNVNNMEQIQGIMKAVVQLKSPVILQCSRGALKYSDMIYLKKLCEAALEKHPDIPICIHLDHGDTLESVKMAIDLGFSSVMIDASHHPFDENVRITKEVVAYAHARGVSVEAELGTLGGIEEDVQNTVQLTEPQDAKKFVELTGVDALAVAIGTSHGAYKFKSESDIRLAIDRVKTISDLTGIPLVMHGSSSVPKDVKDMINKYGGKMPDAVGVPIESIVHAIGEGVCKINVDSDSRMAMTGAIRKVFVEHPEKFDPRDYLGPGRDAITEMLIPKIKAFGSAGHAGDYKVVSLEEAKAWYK
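40 nM FBPA preincubated 10 min at RT with compound (up to 57.5 uM final), then substrate plus GAPDH/TPI/NAD/arsenate coupling and diaphorase/resazurin added. Fluorescence read after 20 min at RT, 525/598 nm.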
FMDV inh = blocks foot and mouth disease virus. 410,000 compounds, 1.2% hits. Potency, µM (titrated, usually from 57.9 µM), for inactives: at the highest dose activity change, negative = inhibition, usual class: inhibitors. AID 1159524. FMDV antiviral cell-based qHTS; calls by dose curve; tested in HEK293T cells; note: read-out not given here; potency is the fitted concentration of half-maximal effect; nearly all actives have a fitted effect of over 45% in size
HCV inhibitor = inhibitors of hepatitis C virus infection; Potency, µM (highest dose often 41.8 µM), without a hit: at the top dose activity change, negative = inhibition, actives largely listed as inhibitors; 340,000 compounds, 3.4% hits; Huh7.5.1 HCVcc-Cre infection, luciferase reporter, 44 h; note: potency is the fitted concentration of half-maximal effect
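Compounds are dispensed onto cells plated 4 h earlier at 1,000 per well, with HCVcc-Cre virus (about 0.5 moi) added next. Following 44 h of culture, luminescent signal is measured for 15 sec after 15 min with substrate at room temperature.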
LASV entry inh = blocks Lassa virus binding to or entry into cells | Lassa virus pseudotype entry inhibition, cell reporter | Potency, µM (doses to about 37.9 µM), for inactives: top-dose activity change, negative = inhibition, actives largely listed as inhibitors | 300,000 compounds, 1.2% hits | AID 540256; calls by dose curve; tested in HEK293 cells; note: potency is the fitted concentration of half-maximal effect; nearly all actives have a fitted effect of over 50% in size
HCMV inh = human cytomegalovirus inhibition; activity change, negative = inhibition, % at 57.5 µM; 410,000 compounds, 4.5% hits; HFF cells, HCMV-luciferase reporter, 72 h; active compounds read low; in the data active = activity change below about -60%; inconclusive = no clear call, values can overlap the other calls; inactive = above about -39%
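Cell-based, HFFs, 1000 cells/well, 16 h 37C; cpds in DMSO + HCMV-luc, MOI 1 PFU/cell; 72 h 37C; OneGlo luminescence after 5 min RT; norm. to buffer vs Salinomycin 10uM.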
MARV entry inh = blocks Marburg virus binding to or entry into cells | Potency, µM (top dose mostly 37.8 µM), inactives show at the highest dose activity change, negative = inhibition, usual class: inhibitors | 300,000 compounds, 1.8% hits | Marburg virus pseudotyped entry inhibition, cell reporter; calls by dose curve; tested in HEK293 cells; note: potency is the fitted concentration of half-maximal effect
Numbers without * were called inactive; ? = inconclusive; / = no result given; ! = not confirmed by another sample; [ ] = another dose, or the depositor's remark. Compounds with a hit are over-represented: about 8.3% of the library has one in this group of screens. Unless noted, calls come from the whole dose curve; as a rule, active = well fitted curve in the direction sought with a large enough effect; inconclusive = small, poorly fitted or top-dose-only effect, or another doubt; inactive = no such curve, though single readings can be large; an effect the other way counts as inactive or inconclusive. % is set by controls: 0 for no effect and ±100 for the full control effect.

SMILES	FBPA Giardia inh	FMDV inh	HCV inhibitor	LASV entry inh	HCMV inh	MARV entry inh
COc1ccc(-c2cc(-c3cccs3)c(C#N)c(SCC(=O)NCc3ccccc3OC)n2)cc1	-1.8%	-14.8%	?	?	-61.1*	?
CCOC(=O)OC[C@H]1O[C@H](c2ccc(C(C)=O)cc2)C=C[C@H]1Oc1ccc(-c2ccccc2)cc1	/	/	/	?	/	2.8%[14.2 µM]
COCc1nnc(NC(=O)c2ccc(S(=O)(=O)N3CCCC3)cc2)o1	?	-4.3%	22.2%	14.7%	-60.8*	26.3%
C/C(=N\NC(=O)c1ccc(CN2CCOCC2)cc1)c1cccc([N+](=O)[O-])c1	-3.9%	?	?	-4.7%	-33.4	?
O=C(OCc1cccc(Cl)c1)c1cc([N+](=O)[O-])ccc1N1CCOCC1	/	?	10µM*	?	0.1	?
Cc1cnc(-n2ncc(C(=O)NC(C)(C)CO)c2-c2cccs2)nc1-c1ccc(F)cc1	/	21.4%	/	/	/	/
CC(C)(C)C1CCc2c(sc(NC(=O)C3CCCO3)c2C(N)=O)C1 (centres undefined)	/	-7.6%	?	17.8µM*	?	?
CN1CCN(NC(=O)c2cn(-c3ccccc3)nc2-c2ccc(OC(F)F)cc2)CC1	-6.4%	-5.1%	-6.5%	7.1%	-37.7	7.08µM*
Cn1cnnc1SCC(=O)c1c(N)n(Cc2ccccc2)c(=O)n(C)c1=O	4.3%	3.7%	7.9%	0.3%	-64.3*	-10.4%[46.1 µM]
Cc1nc(CN2CCN(C(=O)CC3(c4ccccc4Cl)CC(=O)N(C)C3=O)CC2)cs1 (centres undefined)	/	3.5%	/	/	/	/
CC(NC(=O)c1ccc([N+](=O)[O-])o1)C1CC2CCC1C2 (centres undefined)	/	-13.8%	11.2µM*	?	/	-1.4%[46.1 µM]
COc1cccc2c1nc(C)c1cc(C)oc12	2.9%	11.9%	5.62µM*	-3.6%	34.2	-2.5%
Cc1ccc(OCc2nc(-c3ccc(C(=O)N4CCN(c5cc(Cl)ccc5C)CC4)cc3)oc2C)cc1	/	?	/	/	-5.3	?
CCc1ccc(-c2cc(C)no2)cc1S(=O)(=O)NCc1ccc(OC)cc1	/	22.0%	/	-8.4%[46.1 µM]	0.0	/
COC(=O)c1ccc(NC(=O)c2cc(S(=O)(=O)N3CCc4ccccc43)cn2C)cc1	/	1.0%	/	-24.6%[46.1 µM]	-14.6	/
Cc1ccc(C(=O)n2c(N)nc3ccccc32)cc1	-0.1%	10µM*	2.6%	?	?	7.94µM*
COC(=O)CC1C(C)(C)C(=O)C2CC3=C4CC(=O)OC(c5ccoc5)[C@]4(C)CCC3[C@@]1(C)C2=O (some centres undefined)	-4.5%	-0.4%	/	/	/	/
Cc1ccc2cccc(NC(=O)c3ccc(-c4cc(Cl)ccc4Cl)o3)c2n1	/	-6.7%	/	3.1%[46.1 µM]	5.1	7.2%[46.1 µM]
COc1ccc(C)cc1NC(=O)CSc1ccc(-c2ccccn2)nn1	/	?	?	?	-93.2*	?
Cc1ccc(CNC(=O)c2csc3c2CCCCC3)cc1	0.5%	-9.2%	8.3%	10.7%	-28.9	2.2%
CNCCc1c[nH]c2ccc(O)cc12	1.99µM*	0.0%	3.16µM*	7.5%	-8.5	?
CCOC(=O)c1c(C)n(-c2ccccc2)c2ccc(OC(=O)c3ccccc3NC(=O)C(C)C)cc12	/	31.6µM*	/	-17.4%[46.1 µM]	-0.5	/
CCN(CC)CCCN(C(=O)c1ccc(OC)cc1)c1nc(-c2ccc(OC)cc2)cs1	?	4.0%	?	?	-62.6*	?
CN1CCCC2(CCN(C(=O)c3cc(C(F)(F)F)cc(C(F)(F)F)c3)CC2)C1	4.1%	-2.9%	/	/	/	/
Cc1ccc(Cl)c(NC(=O)CCl)c1Cl	2.8%	-19.0%	-19.6%	?	?	6.31µM*
SMILES	FBPA Giardia inh	FMDV inh	HCV inhibitor	LASV entry inh	HCMV inh	MARV entry inh
Cc1ccc(S(=O)(=O)N2CCCN(S(=O)(=O)c3ccc4c(c3)OCCO4)CC2)cc1	17.7%	?	-27.9%	?	-30.6	1.0%
CCOC(=O)c1c(C)c(-c2ccccc2)n(CC(=O)NCc2ccccc2)c1C	/	-6.9%	/	/	-3.2	-3.7%[46.1 µM]
CCOC(=O)c1[nH]c2ccc(F)cc2c1NC(=O)CN1CCN(C/C=C/c2ccccc2)CC1	-0.1%	31.6µM*	10µM*	?	-21.6	?
Cc1ncc2c(c1CNC(=O)c1cncs1)CCN(C(=O)c1ccc(-c3ccccc3)cc1)C2	/	-5.3%	/	/	/	/
CN(C)Cc1cc(OCc2ccccc2)cc(CN(C)C)c1O	/	-1.8%	/	/	7.3	/
COc1ccc(CNC(=O)c2ccc3c(c2)N(Cc2ccccc2)CCS3)cc1	/	9.1%	/	4.47µM*	-8.6	?
Cc1ccccc1Cn1cc(S(=O)(=O)CC(=O)Nc2nccs2)c2ccccc21	-2.0%	/	?	-28.1%	-76.2*	?
COc1cc(=O)n2c(c1C(=O)NCc1nonc1C)CCN(Cc1c[nH]c3ccccc13)CC2	/	-5.1%	/	/	/	/
CC(=O)NC(c1ccc(C(C)C)cc1)c1ccc2cccnc2c1O (centres undefined)	15.6%	-24.5%	8.91µM*	?	-98.8*	?
COc1ccc(C2=Nn3c(nnc3-c3ccc(OC)c(OC)c3)SC2)c(OC)c1	0.3%	/	/	/	/	/
CCOC(=O)c1cc(-c2ccccc2)n(CC(=O)Nc2ccc(CC)cc2)c1C	/	6.3%	/	-0.5%[46.1 µM]	45.3	/
CC(=O)N(Cc1cccnc1)c1nc2c(F)cc(F)cc2s1	/	-5.8%	/	-16.1%[46.1 µM]	0.0	/
CCN(CC)C(=O)Cn1ncc2c([nH]c3ccccc32)c1=O	/	-17.5%	/	12.4%[46.1 µM]	8.7	/
Cc1nc2ccc(NS(=O)(=O)c3ccc(F)c(C)c3)cc2[nH]1	?	-9.6%	7.08µM*	/	-60.1*	/
CCOc1ccc(-n2c(-c3ccccc3)c[n+]3c2CCCCC3)cc1	-0.6%	?	?	/	-100.2*	/
O=C(C[C@@H](c1ccco1)S(=O)(=O)c1ccccc1)c1ccc(F)cc1	/	/	/	/	/	3.7%
Oc1c(C(c2ccc(Cl)cc2)N2CCCC2)cc(Cl)c2cccnc12 (centres undefined)	?	-27.8%	?	/	?	/
CN(Cc1ccccc1)C(=O)C1CCC(CNS(=O)(=O)c2ccc3c(c2)CCCC(=O)N3)CC1 (centres undefined)	/	?	/	-28.7%[46.1 µM]	-6.2	/
COc1ccc(C2=Nn3c(nnc3-c3ccccc3F)SC2)cc1OCC1CC1	/	?	/	/	-97.7*	/
COCCNC(=O)CN(Cc1ccccc1)S(=O)(=O)c1ccc2nc(C)sc2c1	-1.6%	8.1%	13.4%	/	-60.7*	/
CC(=O)c1ccc(N2CCN(S(=O)(=O)c3ccc(-c4cnc(C5CC5)o4)cc3)CC2)cc1	/	31.6µM*!	7.4%	10.6%[46.1 µM]	-11.0	/
CN(C)c1ncc2nc(CCc3ccccc3)c(=O)n(Cc3cccs3)c2n1	-4.1%	-0.5%	/	/	/	/
